Data from PubChem BioAssay (NCATS).
Inconclusive results are not listed. Activity calls are given as the source filed them. Calls follow the shape of the dose curve; as a rule, active = well fitted curve in the direction sought with a large enough effect; inconclusive = small, poorly fitted or top-dose-only effect, or another doubt; inactive = no such curve, though single readings can be large; an effect the other way counts as inactive or inconclusive.

Tests used:
[1] = test system: Zika virus NS2B-NS3 protease (linked construct); experiment: Primary screen NINDS Rhodamine qHTS for Zika virus inhibitors (AID 1347160); also: nearly all actives have a fitted effect of over 55% in size
How it was run: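 Each compound, titrated, sat 15 min with 25 nM linked protease before 1.5 microM Rhodamine110 substrate went in. Fluorescence gain over the next 15 min, in pH 8.0 Tris with Tween 20, gave Hill-fitted curves.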

[2] = molecular target: Calcium and integrin-binding protein 1 (Homo sapiens) (UniProt Q99828); experiment: Primary qHTS for Identification of Calcium Integrin Binding Protein 1 (CIB1) Competitor (AID 1508620);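 also: GST tagged CIB1 binding a fluorescein labelled alphaIIb integrin peptide tracer; top concentration of the series differs between compounds; % is scaled to controls: 0 for no effect and ±100 for the full control effect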
Chain of Calcium and integrin-binding protein 1 (Homo sapiens) (Q99828 whole entry, looked up): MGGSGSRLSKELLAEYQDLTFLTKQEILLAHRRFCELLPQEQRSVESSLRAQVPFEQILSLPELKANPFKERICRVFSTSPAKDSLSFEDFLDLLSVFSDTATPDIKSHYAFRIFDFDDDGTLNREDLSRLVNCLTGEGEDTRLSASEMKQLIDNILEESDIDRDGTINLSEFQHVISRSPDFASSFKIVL
How it was run: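 Fluorescence polarization competition: CIB1-GST (1 uM final) preincubated with compound 15 min at room temperature, then FITC-labeled alphaIIb peptide (100 nM final) added for another 15 min. Polarization read at Ex 480/Em 540.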

[3] = molecular target: Glutathione peroxidase 1 (Homo sapiens) (UniProt P07203); experiment: Primary qHTS Assay for Inhibitors of Recombinant Selenoprotein Glutathione Peroxidase 1 (GPX1) (AID 1845191); also: nearly all actives have a fitted effect of over 65% in size
Chain of Glutathione peroxidase 1 (Homo sapiens) (P07203 whole entry, looked up): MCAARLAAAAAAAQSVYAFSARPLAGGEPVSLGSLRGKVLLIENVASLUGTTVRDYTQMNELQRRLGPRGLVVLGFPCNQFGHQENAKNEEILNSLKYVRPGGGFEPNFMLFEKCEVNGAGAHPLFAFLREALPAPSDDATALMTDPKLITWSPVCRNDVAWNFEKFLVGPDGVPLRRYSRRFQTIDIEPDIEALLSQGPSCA
How it was run: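 GPX1 10 nM, GR 100 nM, GSH 1 mM, NADPH 0.5 mM, CHP 0.5 mM (final). 30-min cpd preincubation, RT. Ex340/Em450 read t=0, t=15 min.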

[4] = molecular target: Luciferin 4-monooxygenase (Photinus pyralis) (UniProt P08659); experiment: Primary firefly luciferase (FLuc) qHTS assay for identification of artifact compounds. (AID 1845220); details: outcome: dose series up to 54.1 µM unless noted; also: nearly all actives have a fitted effect of over 60% in size
How it was run: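 In this counter-screen for luciferase artifacts, test compounds met substrate (10 uM each luciferin and ATP) before 10 nM enzyme started the reaction. Light output was measured 5 min later.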

[5] = Primary fluorescence-based thiol-reactive (MSTI) qHTS assay for identification of artifact compounds. (AID 1845221); also: nearly all actives have a fitted effect of over 65% in size; also: potency is read from the fitted curve at half-maximal effect
How it was run: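 One-hour, room-temperature, dark incubation of compound with 4 uM MSTI in PBS (pH 7.4, 2% DMSO) precedes a fluorescence read at 525 nm excitation, 598 nm emission; Hill-equation fitting yields concentration-response values.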

[6] = test system: Nanoluciferase (engineered Oplophorus gracilirostris luciferase); experiment: Primary Nanoluciferase (NLuc) qHTS assay for identification of artifact compounds. (AID 1845222);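 also: NLuc secreted into diluted conditioned medium of S16 cells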
How it was run: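 Using secreted nanoluciferase in S16 culture medium (0.22 um filtered, 1:55 dilution), compounds were preincubated 15 min at RT. Signal was generated with Nano-Glo reagent (1:100) over 5 min.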

[7] = Primary redox qHTS assay for identification of artifact compounds. (AID 1845223);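 also: 0% = DMSO and 100% = reference compound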
How it was run: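 Redox-cycling detection via DTT (250 uM final) oxidation coupled to Amplex Red (25 uM)/HRP (250 mU/mL) in HBSS. 15 min preincubation plus 30 min after DTT, room temperature. Ex/Em 525/598 nm; 4-parameter Hill fit against DMSO and 10 uM DA3003.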

[8] = test system: HaCat; experiment: Cytotoxic Profiling of Annotated Libraries Using Quantitative High-Throughput Screening (AID 1296008); details: Five cell lines viability, CellTiter-Glo ATP luminescence, 48-72 h; max response: stronger effect = lower value; also: nearly all actives have a fitted effect of over 60% in size; also: potency is read from the fitted curve at half-maximal effect; as to max response: % is scaled to controls: 0 for no effect and ±100 for the full control effect
How it was run: (§1)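 Compounds were pin-transferred onto cells and incubated 48 or 72 hr at 37 degree Celsius, 95% humidity. CellTiter-Glo was added, plates sat 10 min at room temperature, then ATP-coupled luminescence was imaged as the viability read-out.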

[9] = test system: NIH3T3; experiment: as above; details: Five cell lines viability, CellTiter-Glo ATP luminescence, 48-72 h; max response: stronger effect = lower value
How it was run: as §1

[10] = test system: C33A; experiment: Primary qHTS to identify gynecologic anti-cancer compounds using libraries of approved drugs and bioactive compounds (AID 1345084); details: Gynecologic cancer cell panel viability, ATPlite luminescence, 48 h; series mostly up to 57.5 µM; also: nearly all actives have a fitted effect of over 55% in size; also: potency is read from the fitted curve at half-maximal effect
How it was run: (§2)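 In this quantitative HTS, cell killing is estimated from loss of ATP-dependent luciferase light. Cells see five compound concentrations over a 48 h exposure.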

[11] = test system: CAOV3; experiment: as above; details: Gynecologic cancer cell panel viability, ATPlite luminescence, 48 h; series mostly up to 57.5 µM
How it was run: as §2

[12] = test system: CASKI; experiment: as above; details: Gynecologic cancer cell panel viability, ATPlite luminescence, 48 h; series mostly up to 57.5 µM
How it was run: as §2

[13] = test system: Es-2; experiment: as above; details: Gynecologic cancer cell panel viability, ATPlite luminescence, 48 h; series mostly up to 57.5 µM
How it was run: as §2

[14] = test system: Hek293T; experiment: as above; details: Gynecologic cancer cell panel viability, ATPlite luminescence, 48 h, control line for the selectivity index; series mostly up to 57.5 µM
How it was run: as §2

[15] = test system: JEG-3; experiment: as above; details: Gynecologic cancer cell panel viability, ATPlite luminescence, 48 h; series mostly up to 57.5 µM
How it was run: as §2

[16] = test system: PA-1; experiment: as above; details: Gynecologic cancer cell panel viability, ATPlite luminescence, 48 h; series mostly up to 57.5 µM
How it was run: as §2

[17] = test system: Tov-21-G; experiment: as above; details: Gynecologic cancer cell panel viability, ATPlite luminescence, 48 h; series mostly up to 57.5 µM
How it was run: as §2

[18] = test system: Tov112D; experiment: as above; details: Gynecologic cancer cell panel viability, ATPlite luminescence, 48 h; series mostly up to 57.5 µM
How it was run: as §2

[19] = molecular target: Phospholipid hydroperoxide glutathione peroxidase GPX4 (Homo sapiens) (UniProt P36969); experiment: Primary qHTS Assay for Inhibitors of Recombinant Selenoprotein Glutathione Peroxidase 4 (GPX4) (AID 1845192); also: nearly all actives have a fitted effect of over 65% in size
Chain of Phospholipid hydroperoxide glutathione peroxidase GPX4 (Homo sapiens) (P36969 whole entry, looked up): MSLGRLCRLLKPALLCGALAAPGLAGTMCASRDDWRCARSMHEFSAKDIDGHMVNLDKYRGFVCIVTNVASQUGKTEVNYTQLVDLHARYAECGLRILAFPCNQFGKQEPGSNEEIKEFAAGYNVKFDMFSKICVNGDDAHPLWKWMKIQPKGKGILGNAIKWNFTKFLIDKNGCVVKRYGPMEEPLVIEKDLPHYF
How it was run: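 qHTS, GR-coupled: GPX4 200 nM + cpd 30 min RT → GSH 1 mM, NADPH 0.5 mM, GR 100 nM → CHP 0.5 mM start; fluor 340/450 at t0 and t15 min; no-enzyme wells as control.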

[20] = test system: OV90; experiment: Primary qHTS to identify gynecologic anti-cancer compounds using libraries of approved drugs and bioactive compounds (AID 1345084); details: Gynecologic cancer cell panel viability, ATPlite luminescence, 48 h; series mostly up to 57.5 µM; also: nearly all actives have a fitted effect of over 55% in size; also: potency is read from the fitted curve at half-maximal effect
How it was run: as §2

CCCN(CCC)CCc1ccc(OC)c(OCCc2ccccc2)c1
inactive: Potency [1] | Potency [2] | Potency [3] | outcome [4] | Potency [5] | Potency [6] | Potency [7] | max response [8] -13.9% | max response [9] 1.81% | Potency [10] | Potency [11] | Potency [12] | Potency [13] | Potency [14] | Potency [15] | Potency [16] | Potency [17] | Potency [18]

CCC(C)C1NC(=O)C(C(C)=O)=C1O (configuration not stated)
inactive: Potency [1] | Potency [2] | Potency [3] | Potency [19] | outcome [4] | Potency [5] | Potency [6] | Potency [7] | outcome [8] | Potency [10] | Potency [11] | Potency [12] | Potency [13] | Potency [14] | Potency [15] | Potency [20] | Potency [16] | Potency [17] | Potency [18]

CC1CCCC(O)CCC/C=C/c2cc(O)cc(O)c2C(=O)O1 (configuration not stated)
inactive: Potency [19] | outcome [4] | Potency [6] | Potency [7] | max response [8] 0.224% | Potency [11] | Potency [12] | Potency [13] | Potency [14] | Potency [15] | Potency [20] | Potency [16] | Potency [17] | Potency [18]
active: Potency [5] 1850 nM | Potency [9] 8050 nM

O=S(=O)(c1ccccc1F)N1CCOc2c(N3CCNCC3)cccc21
inactive: Potency [1] | Potency [2] | Potency [3] | Potency [19] | outcome [4] | Potency [5] | Potency [6] | Potency [7] | outcome [8] | max response [9] 2.22% | Potency [10] | Potency [12] | Potency [13] | Potency [14] | Potency [15] | Potency [20] | Potency [16] | Potency [17] | Potency [18]

CO[C@H]1C[C@H](O[C@H]2CC[C@]3(C=O)[C@H]4CC[C@]5(C)[C@@H](C6=CC(=O)OC6)CC[C@]5(O)[C@@H]4CC[C@]3(O)C2)O[C@H](C)[C@H]1O
inactive: Potency [1] | Potency [2] | Potency [3] | Potency [19] | outcome [4] inactive [at 25.7 µM] | Potency [5] | Potency [6] | Potency [7] | outcome [9]
active: Potency [8] 356 nM | Potency [10] 100 nM | Potency [11] 199 nM | Potency [13] 141 nM | Potency [14] 224 nM | Potency [20] 891 nM | Potency [16] 141 nM | Potency [17] 141 nM | Potency [18] 89.1 nM

O=C(N[C@H]1CN2CCC1CC2)c1cc2cccc(Cl)c2s1
inactive: Potency [1] | Potency [2] | Potency [3] | Potency [19] | outcome [4] | Potency [5] | Potency [6] | Potency [7] | max response [8] -4.19% | Potency [10] | Potency [12] | Potency [13] | Potency [14] | Potency [15] | Potency [20] | Potency [16] | Potency [17] | Potency [18]

Cc1cccc(NC(=O)NC2N=C(c3ccccc3)c3ccccc3N(CC(=O)c3ccccc3C)C2=O)c1 (configuration not stated)
inactive: Potency [1] | Potency [2] | Potency [3] | outcome [4] | Potency [6] | Potency [7] | outcome [8] | outcome [9] | Potency [10] | Potency [12] | Potency [13] | Potency [14] | Potency [15] | Potency [20] | Potency [16] | Potency [17] | Potency [18]

Oc1ccc2c(c1)C13CCCC[C@H]1[C@@H](C2)N(CC1CCC1)CC3
inactive: Potency [1] | Potency [2] | Potency [3] | Potency [19] | outcome [4] | Potency [5] | Potency [6] | Potency [7] | outcome [8] | max response [9] -7.5% | Potency [10] | Potency [11] | Potency [12] | Potency [14] | Potency [15] | Potency [17] | Potency [18]

O=C(C[C@@H]1NCCC[C@H]1O)Cn1cnc2ccccc2c1=O
inactive: Potency [1] | Potency [2] | Potency [3] | Potency [19] | outcome [4] | Potency [6] | Potency [7]
active: Potency [8] 1300 nM | Potency [9] 366 nM | Potency [10] 631 nM | Potency [12] 1780 nM | Potency [13] 1410 nM | Potency [14] 447 nM | Potency [20] 11200 nM | Potency [16] 282 nM | Potency [17] 794 nM | Potency [18] 631 nM

COC(=O)C12C(=O)C(C)(O)C(=O)C1(C)C(C)=CC1C3(C=O)CCC(OC(C)=O)C(C)(C)C3CCC12C (configuration not stated)
inactive: Potency [2] | Potency [3] | Potency [19] | outcome [4] inactive [at 25.7 µM] | Potency [6] | Potency [7] | max response [8] -17.3% | max response [9] -2.03% | Potency [10] | Potency [11] | Potency [12] | Potency [13] | Potency [14] | Potency [15] | Potency [20] | Potency [16] | Potency [17] | Potency [18]

CC(O)(c1ccccc1)C(Cc1ccc(Cl)cc1)n1cncn1 (configuration not stated)
inactive: Potency [1] | Potency [2] | Potency [3] | Potency [19] | outcome [4] | Potency [5] | Potency [6] | Potency [7] | outcome [8] | max response [9] 1.55% | Potency [10] | Potency [11] | Potency [12] | Potency [13] | Potency [14] | Potency [15] | Potency [20] | Potency [16] | Potency [17] | Potency [18]

CC1=CC2/C=C(\C)CCC(O)C(O)/C=C/C(=O)OC23C(=O)NC(CC(C)C)C3C1C (configuration not stated)
inactive: Potency [1] | Potency [2] | Potency [3] | Potency [19] | outcome [4] | Potency [5] | Potency [6] | Potency [7] | outcome [8] | max response [9] -15.3% | Potency [10] | Potency [11] | Potency [12] | Potency [13] | Potency [14] | Potency [15] | Potency [20] | Potency [16] | Potency [17] | Potency [18]
